# Hits are enriched below; roughly 3.4% of the tested compounds scored in any of these assays.
# Gli-Sufu antag: Gli-Sufu pathway antagonism. Sufu-KO-LIGHT fibroblasts, Gli luciferase reporter luminescence. inhibition, % at 5 µM. 0.74% of 340,000 active;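 active = inhibition above about 55%, limit read from the data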;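 note: 0% = DMSO-treated cells and 100% = wells with medium but no cells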
# Cardio protect: protects H9c2 cardiomyocytes from peroxide injury. H2O2 injury protection, ATPLite, 2 h. protection from H2O2 cell death, % at 20 µM. 0.63% of 360,000 active;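 active = compounds giving at least 50% protection of heart cells from peroxide-induced death in the single-dose screen, raw or plate-pattern-corrected value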;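 note: 0% = DMSO wells with peroxide and 100% = DMSO wells without peroxide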
# SMARCA2 activ: activators of SMARCA2 function. MG213 cells, MMTV-luciferase reporter, dexamethasone, overnight. activation, % at 9.1 µM. 1% of 370,000 active; in the data active = activation above about 7.8%;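 note: 0% = vehicle wells and 100% = reference activator wells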
# COUP-TFII inh: inhibitors of human COUP-TFII (NR2F2); inhibition, % at 8.6 µM; HEK293T NGFI-A luciferase reporter, luminescence; P24468; AID 686940; 0.7% of 370,000 active;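 active = inhibition above a per-plate cutoff, mean inhibition of test wells between control levels plus 3 SD, cut at about 38% in these data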;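 note: cells cotransfected with COUP-TFII expression vector driving the NGFI-A reporter; 0% = median of COUP-TF2 test wells and 100% = reporter-only cells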
# Target sequence (P24468 whole entry, looked up): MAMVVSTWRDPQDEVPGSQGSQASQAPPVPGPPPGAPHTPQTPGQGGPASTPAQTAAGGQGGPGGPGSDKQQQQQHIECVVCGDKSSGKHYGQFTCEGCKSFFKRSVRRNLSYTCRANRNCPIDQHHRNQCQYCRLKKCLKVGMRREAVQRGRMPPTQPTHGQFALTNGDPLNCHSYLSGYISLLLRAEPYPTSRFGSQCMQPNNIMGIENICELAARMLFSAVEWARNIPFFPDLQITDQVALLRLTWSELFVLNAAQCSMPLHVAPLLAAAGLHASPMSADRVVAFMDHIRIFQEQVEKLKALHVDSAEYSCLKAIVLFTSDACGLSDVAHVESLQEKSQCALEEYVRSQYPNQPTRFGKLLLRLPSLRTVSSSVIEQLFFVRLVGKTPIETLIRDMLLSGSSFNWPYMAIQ
# FXN GAA850 act: activators of GAA850 frataxin (FXN) promoter; HEK293 lucGAA850 FXN promoter luciferase reporter, 24 h; percent of 10 µM SAHA response; activation, % at 6 µM; 0.56% of 360,000 active;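 active = activation above the average of all compounds screened plus 3 SD, cutoff fixed separately per campaign, cut at about 7.5% in these data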;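 note: 0% = DMSO wells and 100% = 10 µM SAHA wells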
# GalR3 antag: blocks the human galanin receptor 3; O60755; HEK293 GalR3-CNG cAMP membrane potential fluorescence; galR3 body fused to GalR1 C-terminus; inhibition, % at 3 µM; 0.44% of 360,000 active;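 active = inhibition above the screen-wide average plus 3 SD, cut at about 13% in these data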;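 note: forskolin and galanin both at EC90 stimulate the cells; cAMP rise reported by CNG channel membrane potential dye signal; 0% = forskolin plus galanin with DMSO and 100% = forskolin alone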
# The depositor's hits bear a star; . = not tested or not shown.
SMILES,Gli-Sufu antag,Cardio protect,SMARCA2 activ,COUP-TFII inh,FXN GAA850 act,GalR3 antag
Cc1ccc(-n2c(SCC(=O)Nc3cccc4ccccc34)nnc2-c2ccccc2)cc1,.,.,-5.3,-1.9,.,.
CCOC(=O)/C(=C\c1ccc(Cl)cc1)c1nc2sc(C)c(C)c2c(=O)[nH]1,-2.5,-13.8,-1.9,11.2,7.5,13.5*
CC(C)=CC(=O)Nc1nnc(C)s1,3.9,-1.8,1.5,-11.3,1.5,0.0
O=C(N/N=C/c1c(O)ccc2ccccc12)c1cccc(C(F)(F)F)c1,59.8*,15.5,-1.4,3.9,-6.0,0.8
CC1CCCN(C(=O)COC(=O)CNC(=O)c2ccc(Br)cc2)C1 (stereo not drawn),-7.0,0.7,-3.3,10.8,1.2,-3.2
O=c1c2ccccc2nc(COc2ccccc2)n1/N=C/c1ccc(O)c(O)c1,-2.6,56.1*,2.0,-9.5,5.3,-4.4
O=C(CCCSc1nc2sc3c(c2c(=O)[nH]1)CCC3)NCCO,-1.0,87.6*,2.7,7.6,1.6,4.8
Cc1nc2ccccc2c(=O)n1/N=C/c1c(O)ccc2oc3c(c12)CCCC3,-13.9,100.1*,0.2,9.1,0.3,-4.7
CCCCN1C(=O)C(CC(=O)NCc2ccco2)CC(C(=O)N2CCCCCC2)=C1C (stereo not drawn),.,.,-1.1,13.6,.,-4.6
O=C(COC(=O)c1ccccc1C(=O)OCC(=O)NCCc1c[nH]c2ccccc12)NCCc1c[nH]c2ccccc12,-0.9,61.8*,2.9,-11.3,0.7,-1.2
CCCN1CCS(=O)(=O)N(Cc2cn(Cc3ccccc3)nn2)C(C(=O)OC)C1 (stereo not drawn),.,.,3.9,-14.9,.,.
O=C(CCCSc1nc2sc3c(c2c(=O)[nH]1)CCC3)NCCCO,-8.6,57.9*,-1.6,2.7,2.0,0.6
CC(C)(Oc1ccc(Cl)cc1)C(=O)OCC(=O)N1CCCC1,-0.5,0.0,1.4,11.6,-0.3,-2.7
Cc1cc(C)nc(SCc2ccc(C(=O)N/N=C/c3cccc(O)c3O)cc2)n1,84.4*,41.9,0.3,-16.8,-7.8,4.5
COc1ccc(N(CC(=O)NCc2ccc(F)cc2)S(=O)(=O)c2c(C)n[nH]c2C)cc1,-3.8,3.5,-2.4,-4.8,0.2,0.4
O=C(N/N=C/c1ccc([N+](=O)[O-])cc1)c1cnccn1,-4.1,.,-3.3,11.2,.,-2.1
Cc1ccc(C)c(N=Nc2ccc(O)c3ncccc23)c1,66.9*,14.5,-5.1,5.0,0.4,-4.5
COc1ccc(C(=O)NCC2OCCc3ccccc32)c(O)c1 (stereo not drawn),-10.5,-7.7,-0.6,-6.9,1.3,-1.8
Cc1ccccc1Cn1ccc(NC(=O)c2onc(C)c2Cl)n1,-13.6,-3.3,7.8*,-16.6,-0.7,1.5
Oc1c(Br)cc(Cl)cc1C=Nc1ccccc1Br,-14.0,72.5*,-1.0,4.6,1.4,-7.1
CN1CCC(N(C)C(=S)Nc2ccc(F)cc2)CC1,7.8,-2.7,-2.2,-3.5,-0.1,-2.2
Cc1ccc(S(=O)(=O)Nc2cccc(C(=O)NCC(c3ccco3)N3CCCC3)c2)cc1F (stereo not drawn),31.8,3.0,0.5,0.7,1.6,-4.2
Cc1nc2ccccc2c(=O)n1/N=C/c1c(O)ccc2ccccc12,7.5,74.2*,-2.7,-3.6,-1.9,-1.0
CN(C)CCNC(=O)c1cc2ccccc2oc1=O,-6.3,-5.3,0.5,-59.8,0.1,4.1
O=c1cc(CSc2nc3ccccc3c(=O)[nH]2)c2ccc(O)cc2o1,-8.4,93.9*,-3.9,23.4,-7.1,-4.3
SMILES,Gli-Sufu antag,Cardio protect,SMARCA2 activ,COUP-TFII inh,FXN GAA850 act,GalR3 antag
O=C(c1c(Cl)cccc1Cl)N1CCN(c2ncccn2)CC1,0.2,0.4,-2.4,21.0,1.2,-11.0
Cc1nn(C)cc1C(C(=O)NC1CCCCC1)N(C(=O)Cc1cccs1)c1ccc(Cl)cc1 (stereo not drawn),3.5,54.7*,-2.2,-13.2,0.6,0.7
COC(=O)C1CN(C2CC2)CCS(=O)(=O)N1Cc1cn(Cc2ccc(Cl)cc2)nn1 (stereo not drawn),.,.,-1.5,2.1,.,.
Cc1ccc(/C=C2/Sc3ccccc3N(CC(=O)NCC3CCCO3)C2=O)cc1 (stereo not drawn),-7.2,5.2,.,.,0.5,.
CCN(CC)C(=O)c1[nH]cnc1C(=O)NCC(=O)OCc1ccccc1,4.2,104.7*,2.6,-3.5,1.5,1.4
O=C(Nc1nc(-c2ccccn2)cs1)c1cccc(-n2cnnn2)c1,21.7,67.8*,-4.6,23.2,-2.3,-1.1
Nc1ncnc2nc(SCc3ccc(Cl)cc3Cl)[nH]c12,19.6,-11.7,0.5,-0.4,5.6,-0.2
COc1cc(OC)c2ccc(=O)oc2c1C(CC(=O)N1CCN(c2ccccc2)CC1)c1ccc2c(c1)OCO2 (stereo not drawn),28.1,69.5*,-0.5,-8.0,0.1,-8.1
CC(OC(=O)Cn1[nH]c(=O)c2ccccc2c1=O)C(=O)NC1(C#N)CCCCC1 (stereo not drawn),-3.5,70.0*,-2.1,-8.6,0.4,-2.5
CCOC(=O)N1CCC(N2C(=O)c3ccccc3C2Nc2cc(OC)c(OC)c(OC)c2)CC1 (stereo not drawn),10.3,117.2*,-0.9,0.3,-1.5,.
Cc1nn(-c2ccccc2)c(C)c1/C=N/NC(=O)c1cc(-c2ccccc2)n[nH]1,36.5,75.3*,-0.3,-74.6,1.1,4.3
Cc1ccc(NC(=O)C2(C)CCN2C(=O)Cc2cc(F)ccc2F)cc1 (stereo not drawn),.,-0.6,-3.2,-4.8,-0.9,-5.9
O=C(N/N=C/c1c(O)ccc2ccccc12)C(=O)N1CCCC1,.,52.2*,-3.0,18.4,-3.5,-6.4
CCOc1ccc(NCc2ccccc2OCc2cccc(F)c2)cc1,6.9,-13.5,-4.0,1.2,1.8,-4.2
CCOCCCNS(=O)(=O)c1ccccc1,-1.9,1.8,-1.2,-4.1,-4.9,-6.4
CSc1nc2sc3c(c2c(=O)n1C)CCC(C)C3 (stereo not drawn),1.4,-13.1,1.8,4.8,2.1,-6.1
CCOc1ccc(C(=O)CSCCC(=O)O)cc1,15.7,2.8,-8.6,55.7*,-11.0,-1.2
O=C(Nc1nc(-c2ccc(S(=O)(=O)N3CCCC3)cc2)cs1)c1cccs1,23.1,-10.7,-3.8,54.7*,-0.2,-0.8
O=C(NCCCN1CCOCC1)/C(=C/c1cccs1)NC(=O)c1ccccc1,-15.7,2.5,-2.3,-11.0,-0.8,-10.1
Cc1[nH]c2ccccc2c1/C=N/NC(=O)c1cc(-c2ccccc2)n[nH]1,-3.3,55.4*,-4.0,13.6,0.6,-4.4
O=C(NNC(=O)c1cc2cc(Br)ccc2oc1=O)c1ccc(O)cc1O,-6.0,76.8*,-1.9,-4.1,0.3,-0.4
CCNC(=S)N1CCN(c2ccc([N+](=O)[O-])cc2)CC1,2.1,-9.8,0.4,-2.7,-2.1,-3.0
CSc1ccc(C(=O)NCC2CCN(C(=O)C(=O)c3cc4ccccc4o3)CC2)cc1,.,.,-5.0,-1.9,.,2.0
COc1cc(/C=N/O)ccc1OCc1ccc(C(=O)O)cc1,-117.5,-16.2,5.3,-32.9,0.9,-4.8
O=C(NCCCc1ccccc1)O[C@@H]1CC[C@@]23CCCN2C(=O)CCC[C@H]3C1,.,.,.,19.8,.,.

# Bioassay records as filed in PubChem.
